From PubChem BioAssay AID2242 (National Center for Advancing Translational Sciences (NCATS), 2010)
The whole screen tested about 200,000 compounds, of which about 720 (0.36%) were called active. About 8% were inconclusive and are not listed. Calls come from the whole dose curve; as a rule, active = well fitted activation curve with a large enough effect; inconclusive = small, poorly fitted or top-dose-only effect, or effect the other way, or another doubt; inactive = flat fitted curve, though single readings scatter. The list shows a part of the results.

Target: Lysosomal alpha-glucosidase (Homo sapiens) (UniProt P10253)
Assay: qHTS Assay for Activators of Human alpha-Glucosidase as a Potential Chaperone Treatment of Pompe Disease; note: nearly all actives have a fitted effect of over 80% in size
Details: purified enzyme, 4-MU-alpha-glucoside fluorescence, 20 min
Excerpt: NIH Chemical Genomics Center [NCGC] NIH Molecular Libraries Probe Production centers Network [MLPCN] MLPCN Grant: 1R03MH084841-01 Assay Submitter (PI): Wei Zheng NCGC Assay Overview: Alpha-glucosidase is responsible for hydrolysis of terminal, non-reducing 1,4-linked alpha-D-glucose residues with release of alpha-D-glucose. It is a lysosomal hydrolase that is required for the degradation of a small percentage (1-3%) of cellular glycogen in human. Deficiency of this enzyme results in glycogen-storage disease type II (GSDII), also referred to as Pompe disease, an autosomal recessive disorder. Structurally normal glycogen is accumulated in lysosomes and cytoplasm in affected patients, primarily in muscle tissues. Excessive glycogen storage within lysosomes may interrupt normal functioning of other organelles and leads to cellular injury. In turn, this leads to enlargement and dysfunction of the entire organ involved (eg, cardiomyopathy and muscle weakness). It has reported that the improper folding and trafficking of alpha-glucosidase resulting from the genetic mutations may account for a significant number of Pompe patients. […] We optimized this alpha-glucosidase assay in 1536-well plate format for identifying the novel small molecule inhibitors with the structures other than the sugar analogs in order to develop the new pharmacological chaperones, but are also able to detect potential activators. In conjunction with assays against alpha-galactosidase (AID 1467), fluorogenic false positive compounds can be identified.
NCGC Assay Protocol Summary: This is a fluorogenic enzyme assay with 4-methylumbelliferyl-alpha-D-[…] as the substrate and human alpha-glucosidase as the enzyme preparation. Upon the hydrolysis of this fluorogenic substrate, the resulting product, 1. 4-methyllumbelliferone, can be excited at 365 nm and emits at 440 nm which can be detected by a standard fluorescence plate reader. Data were normalized to the controls for basal activity (without enzyme) and 100% activity (with enzyme). In the AC50 values were determined from concentration-response data modeled with the standard Hill equation. Assay buffer: 50 mM citric acid (titrated with potassium phosphate to pH 5.0), 0.005% Tween-20, pH 5.0. (pH 5.0 is an optimal condition for this enzyme assay) 1536-well assay protocol for the human alpha-glucosidase: (1) Add 2 ul/well of enzyme (4 nM final) (2) Add 23 nL compounds in DMSO solution. The final titration was 0.7 nM to 77 uM. (3) Add 1 ul of substrate (400 uM final) (4) Incubate at room temperature for 20 min. (5) Add 2 ul stop solution (1M NaOH and 1M Glycine mixture, pH 10) (6) Detect the assay plate in a ViewLux plate reader (PerkinElmer) with Ex=365 nm and Em=440nm. Keywords: Alpha-glucosidase, Pompe Disease, pharmacological chaperone, chaperone therapy, high throughput screening, alpha-glucosidase inhibitor, MLSMR, MLSCN, NIH Roadmap, qHTS and NCGC
Potency is the fitted concentration of half-maximal effect.

SMILES | Potency
COc1ccc(CNc2oc(-c3cccc4ccccc34)nc2P(=O)(OC)OC)cc1 | 35.5 µM (active)
COCCOC(=O)c1c(N)n(Cc2ccc(OC)cc2)c2nc3ccccc3nc12 | 35.5 µM (active)
CC(C)CCn1c(N)c(C(=O)OCC2CCCO2)c2nc3ccccc3nc21 (centres undefined) | 31.6 µM (active)
N#CC1=C(N)Oc2c(c(=O)oc3ccccc23)C1c1ccc(OC(=O)N2CCOCC2)cc1 (centres undefined) | 35.5 µM (active)
COc1ccc(-c2cc(=NCCCCCC(=O)O)c3cc(C)ccc3o2)cc1 | 31.6 µM (active)
CCOP(=O)(OCC)c1nc(-c2cccc3ccccc23)oc1N1CCOCC1 | 39.8 µM (active)
CCCCn1c(N)c(C(=O)OCC2CCCO2)c2nc3ccccc3nc21 (centres undefined) | 35.5 µM (active)
O=C(c1cc2c(s1)-c1ccccc1OC2)N1CCC2(CC1)OCCO2 | 39.8 µM (active)
CC(=O)N1CCC2(CC1)CC(=O)c1cc(OCC(=O)N3CCC4(CC3)OCCO4)ccc1O2 | 31.6 µM (active)
CCOC(=O)c1c(N)n(Cc2ccco2)c2nc3ccccc3nc12 | 39.8 µM (active)
COc1ccc(-c2cc(=NCCC(=O)O)c3cc(C)ccc3o2)cc1 | 28.2 µM (active)
CCC(C)OC(=O)c1c(N)n(Cc2cccs2)c2nc3ccccc3nc12 (centres undefined) | 35.5 µM (active)
COC(=O)c1c(N)n(Cc2ccc(OC)cc2)c2nc3ccccc3nc12 | 35.5 µM (active)
CC(C)(C)OC(=O)c1c(N)n(Cc2ccco2)c2nc3ccccc3nc12 | 35.5 µM (active)
COCCN1Cc2cc(=O)n3c([nH]c4ccccc43)c2C1=N | 31.6 µM (active)
CC(C)CCOC(=O)c1c(N)n(CC2CCCO2)c2nc3ccccc3nc12 (centres undefined) | 39.8 µM (active)
CCOP(=O)(OCC)c1nc(-c2cccc3ccccc23)oc1NCCc1ccc(OC)cc1 | 31.6 µM (active)
CC(C)OCCCNC(=O)c1c(N)n(CC2CCCO2)c2nc3ccccc3nc12 (centres undefined) | 39.8 µM (active)
COCCOC(=O)c1c(N)n(Cc2ccccc2)c2nc3ccccc3nc12 | 35.5 µM (active)
CCOP(=O)(OCC)c1nc(-c2cccc3ccccc23)oc1N1CCCCC1 | 35.5 µM (active)

SMILES | Potency
CC(C)OC(=O)c1c(N)n(CC2CCCO2)c2nc3ccccc3nc12 (centres undefined) | 35.5 µM (active)
CN1CCc2c(C#N)c(Cl)nc(Cl)c2C1 | 35.5 µM (active)
COP(=O)(OC)c1nc(-c2cccc3ccccc23)oc1NCCc1ccccc1 | 31.6 µM (active)
COCCNC(=O)c1c(N)n(Cc2ccco2)c2nc3ccccc3nc12 | 31.6 µM (active)
Nc1c(C(=O)NCCN2CCOCC2)c2nc3ccccc3nc2n1Cc1ccco1 | 39.8 µM (active)
Nc1c(C(=O)OC2CCCCC2)c2nc3ccccc3nc2n1CC1CCCO1 (centres undefined) | 35.5 µM (active)
CCCCCn1c(N)c(C(=O)NCCN2CCOCC2)c2nc3ccccc3nc21 | 35.5 µM (active)
COCCCn1c(N)c(C(=O)OCCOC)c2nc3ccccc3nc21 | 31.6 µM (active)
CCOC(=O)c1c(N)n(CCCOC(=O)c2ccco2)c2nc3ccccc3nc12 | 35.5 µM (active)
COCCCn1c(N)c(C(=O)OC(C)COC)c2nc3ccccc3nc21 (centres undefined) | 39.8 µM (active)
N#Cc1c(Cl)nc(Cl)c2c1CCN(Cc1ccccc1)C2 | 31.6 µM (active)
COP(=O)(OC)c1nc(-c2cccc3ccccc23)oc1N1CCCCC1 | 35.5 µM (active)
COC(=O)c1ccc(C(=O)OC)c(NC(=O)Oc2ccccc2)c1 | 31.6 µM (active)
CCCOC(=O)c1c(N)n(Cc2cccs2)c2nc3ccccc3nc12 | 39.8 µM (active)
CCCCn1c(NC(=O)c2ccc(Br)o2)c(C(=O)OCC)c2nc3ccccc3nc21 | 35.5 µM (active)
COCCOC(=O)c1c(N)n(Cc2ccco2)c2nc3ccccc3nc12 | 35.5 µM (active)
CCOC(=O)c1c(N)n(Cc2ccc(OC)cc2)c2nc3ccccc3nc12 | 25.1 µM (active)
CC(C)CCn1c(N)c(C(=O)NCc2cccs2)c2nc3ccccc3nc21 | 28.2 µM (active)
CCCNC(=O)c1c(N)n(CC2CCCO2)c2nc3ccccc3nc12 (centres undefined) | 31.6 µM (active)
